Measurements reported in PubChem BioAssay (Tox21).
Several values for one entry are separate records, joined by “and”; a condition that tells them apart may be missing. Equal values may be shown once. Inconclusive results are not listed. Entries that show only a call come without a potency. A structure can be active in one record and inactive in another. Activity calls are given as the source filed them. Calls follow the shape of the dose curve; as a rule, active = well fitted curve in the direction sought with a large enough effect in the repeat runs; inconclusive = weak or mixed curves; inactive = no such curve, though single readings can be large; an effect the other way counts as inactive or inconclusive.

Legend:
[1] = Human pregnane X receptor (PXR) small molecule agonists, qHTS cell viability counter screen (AID 1346977); also: nearly all actives have a fitted effect of over 50% in size; also: potency is read from the fitted curve at half-maximal effect
In short: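 PXR-Luc HepG2, 2,000 cells/well, 5% charcoal-stripped FBS; 5hr settle; cpd 24hr, 37C/5% CO2; CellTiter-Fluor at 23hr, read 1hr later (fluorescence).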

[2] = Caspase-3/7 induction in HepG2 cells by small molecules, qHTS assay (AID 1346978); also: nearly all actives have a fitted effect of over 15% in size; also: potency is read from the fitted curve at half-maximal effect
In short: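 Caspase-3/7 induction was measured by Caspase-Glo 3/7 luminescence (30 min, room temperature) after a 17 hr compound exposure of wild-type HepG2 cells seeded at 2,000 per well and pre-incubated 5 hr.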

[3] = Caspase-3/7 induction in CHO-K1 cells by small molecules, qHTS cell viability counter screen (AID 1346979); also: nearly all actives have a fitted effect of over 35% in size; also: potency is read from the fitted curve at half-maximal effect
In short: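 Cells (CHO-K1, wild type) are plated at 1,500 per well and incubated 5hr. Test compounds in DMSO are then pinned in, followed by 16hr at 37C and 5% CO2. Viability is read by CellTiter-Fluor fluorescence after 1hr.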

[4] = Caspase-3/7 induction in CHO-K1 cells by small molecules, qHTS assay (AID 1346980); also: nearly all actives have a fitted effect of over 15% in size
In short: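 Luminescent Caspase-Glo 3/7 read (30min, room temperature) quantified apoptosis induction. Cells were wild-type CHO-K1, treated with compound for 17hr at 37 C and 5% CO2.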

[5] = Caspase-3/7 induction in HepG2 cells by small molecules, qHTS cell viability counter screen (AID 1346981); also: nearly all actives have a fitted effect of over 30% in size; also: potency is read from the fitted curve at half-maximal effect
In short: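 After a 5-hr attachment period at 37 C and 5% CO2, wild-type HepG2 cells received compounds in DMSO. Sixteen hours later CellTiter-Fluor was dispensed and the fluorescent signal quantified after a further hour.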

[6] = target: Nuclear receptor subfamily 1 group I member 2 (Homo sapiens) (UniProt O75469); test: Human pregnane X receptor (PXR) small molecule agonists, qHTS assay (AID 1346982); also: nearly all actives have a fitted effect of over 35% in size; also: potency is read from the fitted curve at half-maximal effect
Nuclear receptor subfamily 1 group I member 2 (Homo sapiens), sequence (O75469 whole entry, looked up): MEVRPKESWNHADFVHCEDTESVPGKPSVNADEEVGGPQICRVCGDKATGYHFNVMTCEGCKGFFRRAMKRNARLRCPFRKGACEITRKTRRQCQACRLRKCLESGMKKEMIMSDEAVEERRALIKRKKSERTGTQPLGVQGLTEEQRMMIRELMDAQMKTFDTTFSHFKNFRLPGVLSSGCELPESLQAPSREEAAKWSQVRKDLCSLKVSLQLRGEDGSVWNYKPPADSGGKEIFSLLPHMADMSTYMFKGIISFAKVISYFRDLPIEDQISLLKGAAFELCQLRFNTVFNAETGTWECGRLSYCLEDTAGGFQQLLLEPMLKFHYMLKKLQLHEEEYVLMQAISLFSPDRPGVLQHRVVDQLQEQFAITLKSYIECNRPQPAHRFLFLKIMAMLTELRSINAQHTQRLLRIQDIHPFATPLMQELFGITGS
In short: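 Tox21 qHTS; PXR-Luc HepG2; compounds pinned from DMSO; 24 hr, 37 C; ONE-Glo luciferase detection, 30 min room temperature.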

[7] = target: Nuclear receptor subfamily 1 group I member 2 (Rattus norvegicus) (UniProt Q9R1A7); test: Rat pregnane X receptor (rPXR) activation by small molecules, qHTS assay (AID 1346983); settings: rPXR luciferase reporter cells, One-Glo luminescence, 24 h; max activation: stronger effect = higher value; also: nearly all actives have a fitted effect of over 20% in size; also: potency is read from the fitted curve at half-maximal effect
Nuclear receptor subfamily 1 group I member 2 (Rattus norvegicus), sequence (Q9R1A7 whole entry, looked up): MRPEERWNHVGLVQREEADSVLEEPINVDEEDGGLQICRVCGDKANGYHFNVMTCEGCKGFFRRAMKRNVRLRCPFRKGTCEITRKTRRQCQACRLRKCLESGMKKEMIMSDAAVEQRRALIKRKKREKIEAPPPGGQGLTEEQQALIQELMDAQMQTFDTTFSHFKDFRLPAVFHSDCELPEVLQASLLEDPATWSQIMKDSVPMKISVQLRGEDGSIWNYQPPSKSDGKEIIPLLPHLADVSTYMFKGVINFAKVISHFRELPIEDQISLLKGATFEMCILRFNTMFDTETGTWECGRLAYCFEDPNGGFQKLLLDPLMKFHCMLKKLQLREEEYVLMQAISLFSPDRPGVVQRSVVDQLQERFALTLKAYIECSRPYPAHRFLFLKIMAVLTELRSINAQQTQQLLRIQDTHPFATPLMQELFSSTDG
In short: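 Luminescent readout (One-Glo luciferase, 30 min room temperature) followed 24 hr compound treatment at 37 C of rPXR cells plated 2,000 per well and preincubated 5hr; qHTS format with compounds delivered in DMSO.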

[8] = target: Nuclear receptor subfamily 1 group I member 2 (Homo sapiens) (UniProt O75469); test: CYP3A4 induction through human pregnane X receptor (PXR) by small molecules, qHTS assay (AID 1346984); also: nearly all actives have a fitted effect of over 40% in size; also: potency is read from the fitted curve at half-maximal effect
In short: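 Cells (DPX-2; HepG2 with PXR element plus CYP3A4-promoter luciferase) settled 5hr, then were treated 24hr at 37C. A 3hr, 3uM-final Luciferin-IPA step preceded luminescence measurement with One-Glo.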

[9] = target: Nuclear receptor subfamily 1 group I member 2 (Homo sapiens) (UniProt O75469); test: Human pregnane X receptor (PXR) activation by small molecules, qHTS assay (AID 1346985); also: nearly all actives have a fitted effect of over 40% in size
In short: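 DPX-2 cells (HepG2 co-transfected with a PXR response element and a CYP3A4-promoter luciferase construct) were seeded at 2,000 per well, rested 5 hr at 37C, then exposed to DMSO-dissolved compounds for 24 hr. Activation was read as luciferase luminescence.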

Row | SMILES | Potency [1] | Potency [2] | Potency [3] | Potency [4] | Potency [5] | Potency [6] | max activation [7] | Potency [8] | outcome [9] | Potency [7]
1 | O=C1c2c(O)cccc2Cc2cccc(O)c21 | inactive | inactive | inactive | inactive | inactive | inactive | -3.04% (inactive) | inactive | inactive | –
2 | C1CCC(C(CC2CCCCN2)C2CCCCC2)CC1 (stereo not given) | 26.6 µM (active) | 33.5 µM (active) | – | – | 29.8 µM (active) | 6.68 µM (active) | -20.4% (inactive) | inactive | inactive | –
3 | CC(=O)CCC(=O)O | inactive | inactive | inactive | inactive | inactive | inactive | -1.2% (inactive) | inactive | inactive | –
4 | CCCC[P+](CCCC)(CCCC)CCCC | inactive | inactive | inactive | inactive | inactive | – | – | – | – | –
5 | O=C(O)c1ccccc1 | inactive | inactive | inactive | inactive | inactive | inactive | – | – | – | –
6 | CC(=O)CC(c1ccccc1)c1c(O)c2ccccc2oc1=O (stereo not given) | inactive | – | 68.9 µM (active) and inactive | inactive | inactive | – | -3.82% (inactive) | – | – | –
7 | O=C1O[C@H]([C@@H](O)CO)C(O)=C1O | inactive | inactive | inactive | inactive | inactive | inactive | -0.298% (inactive) and -0.0182% (inactive) | inactive | inactive | –
8 | NC(=O)c1cccnc1 | inactive | inactive | inactive | inactive | inactive | inactive | -0.433% (inactive) | inactive | inactive | –
9 | CC(=O)C(=O)O | inactive | inactive | inactive | inactive | inactive | inactive | – | – | – | –
10 | CN1[C@@H]2CC(OC(=O)[C@H](CO)c3ccccc3)C[C@H]1[C@@H]1O[C@@H]12 (stereo not given in full) | inactive | – | inactive | inactive | inactive | inactive | 6.06% (inactive) and -0.026% (inactive) | – | inactive | –
11 | CCCCC(CC)C(=O)O (stereo not given) | inactive | inactive | inactive | inactive | inactive | inactive | – | – | – | –
12 | NS(=O)(=O)O | inactive | inactive | inactive | inactive | inactive | inactive | – | – | – | –
13 | O=C1OC2(c3ccccc31)c1cc(Br)c(O)c(Br)c1Oc1c2cc(Br)c(O)c1Br | 4.93 µM (active) and 9.96 µM (active) and 13.3 µM (active) | inactive | 6.2 µM (active) and 22.3 µM (active) and 11.9 µM (active) | inactive | 6.2 µM (active) and 19.9 µM (active) and 10.6 µM (active) | inactive | -7.26% (inactive) | inactive | inactive | –
14 | COc1ccc(OC(F)(F)F)cc1CN[C@H]1CCCN[C@H]1c1ccccc1 | 54.5 µM (active) | – | 61.1 µM (active) | inactive | – | 4.86 µM (active) | – | – | – | –
15 | Nc1c(N=Nc2ccc(-c3ccc(N=Nc4cc(S(=O)(=O)O)c5ccccc5c4N)cc3)cc2)cc(S(=O)(=O)O)c2ccccc12 | 8.63 µM (active) | inactive | 12.2 µM (active) | inactive | 17.2 µM (active) | inactive | -6.72% (inactive) | 22.4 µM (active) | inactive | –
16 | Cc1ccc(S(=O)(=O)O)cc1 | inactive | inactive | inactive | inactive | inactive | – | – | – | – | –
17 | Nc1ccc([N+](=O)[O-])cc1O | 30.6 µM (active) | inactive | 40.9 µM (active) | inactive | 48.6 µM (active) | 61.1 µM (active) | – | – | – | –
18 | CN(C)CCOC(C)(c1ccccc1)c1ccccn1 (stereo not given) | inactive | inactive | inactive | inactive | inactive | inactive | – | – | – | –
19 | CN[C@H]1CC[C@@H](c2ccc(Cl)c(Cl)c2)c2ccccc21 | 29.8 µM (active) | 13.3 µM (active) | 29.8 µM (active) | – | 29.8 µM (active) | – | 8.99% (inactive) | – | – | –
20 | COc1ccc2cc(S(=O)(=O)N[C@H](CC(=O)N[C@H](Cc3ccc(CN4[C@H](C)CCC[C@@H]4C)cc3)C(=O)N(C)C(C)C)c3ccc4c(c3)OCO4)ccc2c1 | 13 µM (active) | 57.9 µM (active) | 51.6 µM (active) | inactive | 29 µM (active) | inactive | – | – | – | –
21 | C=C(C)C(=O)OCC(C)O (stereo not given) | inactive | inactive | inactive | inactive | inactive | inactive | – | – | – | –
22 | CC1(C)O[C@@H]2C[C@H]3[C@@H]4CCC5=CC(=O)C=C[C@]5(C)[C@@]4(F)[C@@H](O)C[C@]3(C)[C@]2(C(=O)CO)O1 | inactive | inactive | inactive | inactive | inactive | – | – | – | – | 12.6 µM (active)
23 | O=c1[nH]cnc2c1ncn2[C@H]1CC[C@@H](CO)O1 | inactive | inactive | inactive | inactive | inactive | inactive | 0.0547% (inactive) | inactive | inactive | –
